# Calls of active or inactive are those of the source.
# Experiments:
# [1] = system: PRMT1 (protein arginine N-methyltransferase 1); assay: small molecules binding arginine methyltransferase PRMT1 – biochemical, small-molecule microarray, 635 nm fluorescence, primary screen (AID 1088); conditions: higher = more signal;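 note: binding of Prmt1 protein to compounds spotted on small-molecule microarray slides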
# [2] = growth effects on S. cerevisiae YJM789 – YJM789 clinical isolate, OD600, 24 h, basal, primary screen (AID 1089); conditions: higher = more signal, called active from +8 up or from −8 down;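 note: growth of clinical yeast isolate S. cerevisiae YJM 789 seeded 1000 cells per well; test concentration not given here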
# [3] = S. pombe growth modifiers, basal conditions – strain 972, OD600, 24 h, no modulator, primary screen (AID 1090);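 note: basal condition with compound alone and no growth modifier present; test concentration not given here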; conditions: S. pombe 972 growth, higher = more signal, called active from +8 up or from −8 down
# [4] = budding yeast growth modifiers under rapamycin – strain BY4716, OD600, 96 h, primary screen (AID 1091); note: test concentration not given here; conditions: S. cerevisiae BY4716 + rapamycin, higher = more signal, called active from +8 up or from −8 down
# [5] = target: Torsin-1A-interacting protein 2 (Homo sapiens) (UniProt Q8NFQ8); assay: small molecules binding lysate-expressed LULL1 – cell lysate, human LULL1 lysate, 635/667 nm fluorescence, primary screen (AID 1092); conditions: small-molecule microarray, hLULL1 lysate binding, 635 nm fluorescence; higher = more signal;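 note: probe is lysate of COS7 cells overexpressing human LULL1; score merges per-feature 667 nm fluorescence with signal-to-noise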
# Sequence of Torsin-1A-interacting protein 2 (Homo sapiens) (Q8NFQ8 whole entry, looked up): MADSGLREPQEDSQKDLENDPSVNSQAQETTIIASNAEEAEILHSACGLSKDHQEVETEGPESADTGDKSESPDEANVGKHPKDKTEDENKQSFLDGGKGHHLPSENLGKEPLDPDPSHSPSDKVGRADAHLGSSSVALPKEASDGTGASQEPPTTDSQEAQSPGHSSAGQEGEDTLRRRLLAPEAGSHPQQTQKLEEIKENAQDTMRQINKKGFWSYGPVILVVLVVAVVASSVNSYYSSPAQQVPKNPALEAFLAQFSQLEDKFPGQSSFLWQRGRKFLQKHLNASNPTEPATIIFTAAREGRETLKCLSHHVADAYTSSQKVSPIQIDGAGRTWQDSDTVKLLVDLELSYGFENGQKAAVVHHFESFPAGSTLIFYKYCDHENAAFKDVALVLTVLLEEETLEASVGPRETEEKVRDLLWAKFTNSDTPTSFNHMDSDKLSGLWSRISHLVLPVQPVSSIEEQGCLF
# [6] = optical density change of DRC41 E. coli – strain DRC41, OD650, 24 h, E. coli filamentation project, primary screen (AID 1093);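 note: MC1000 strain lacking acrAB efflux and sulA so SOS filamentation is blocked; test concentration not given here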; conditions: E. coli DRC41 growth, higher = more signal, called active from +8 up or from −8 down
# [7] = probe aLefty2 binding to arrayed compounds – biochemical, biotinylated probe, 635/667 nm fluorescence, primary screen (AID 1094); conditions: small-molecule microarray, higher = more signal;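 note: score merges spot fluorescence near 667 nm with spot signal-to-noise ratio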
# [8] = system: Noggin (protein binding on small-molecule microarray); assay: small molecules binding Noggin protein – biochemical, 635/667 nm fluorescence, primary screen (AID 1095); conditions: 635 nm fluorescence, higher = more signal;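 note: score merges 667 nm feature fluorescence with signal to noise over triplicate slides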
# [9] = target: Neurogenic locus notch homolog protein 3 (Homo sapiens) (UniProt Q9UM47); assay: small molecules binding NOTCH3 protein – biochemical, 635/667 nm fluorescence, primary screen (AID 1096); conditions: small-molecule microarray, 635 nm fluorescence, higher = more signal
# Sequence of Neurogenic locus notch homolog protein 3 (Homo sapiens) (Q9UM47 whole entry, looked up): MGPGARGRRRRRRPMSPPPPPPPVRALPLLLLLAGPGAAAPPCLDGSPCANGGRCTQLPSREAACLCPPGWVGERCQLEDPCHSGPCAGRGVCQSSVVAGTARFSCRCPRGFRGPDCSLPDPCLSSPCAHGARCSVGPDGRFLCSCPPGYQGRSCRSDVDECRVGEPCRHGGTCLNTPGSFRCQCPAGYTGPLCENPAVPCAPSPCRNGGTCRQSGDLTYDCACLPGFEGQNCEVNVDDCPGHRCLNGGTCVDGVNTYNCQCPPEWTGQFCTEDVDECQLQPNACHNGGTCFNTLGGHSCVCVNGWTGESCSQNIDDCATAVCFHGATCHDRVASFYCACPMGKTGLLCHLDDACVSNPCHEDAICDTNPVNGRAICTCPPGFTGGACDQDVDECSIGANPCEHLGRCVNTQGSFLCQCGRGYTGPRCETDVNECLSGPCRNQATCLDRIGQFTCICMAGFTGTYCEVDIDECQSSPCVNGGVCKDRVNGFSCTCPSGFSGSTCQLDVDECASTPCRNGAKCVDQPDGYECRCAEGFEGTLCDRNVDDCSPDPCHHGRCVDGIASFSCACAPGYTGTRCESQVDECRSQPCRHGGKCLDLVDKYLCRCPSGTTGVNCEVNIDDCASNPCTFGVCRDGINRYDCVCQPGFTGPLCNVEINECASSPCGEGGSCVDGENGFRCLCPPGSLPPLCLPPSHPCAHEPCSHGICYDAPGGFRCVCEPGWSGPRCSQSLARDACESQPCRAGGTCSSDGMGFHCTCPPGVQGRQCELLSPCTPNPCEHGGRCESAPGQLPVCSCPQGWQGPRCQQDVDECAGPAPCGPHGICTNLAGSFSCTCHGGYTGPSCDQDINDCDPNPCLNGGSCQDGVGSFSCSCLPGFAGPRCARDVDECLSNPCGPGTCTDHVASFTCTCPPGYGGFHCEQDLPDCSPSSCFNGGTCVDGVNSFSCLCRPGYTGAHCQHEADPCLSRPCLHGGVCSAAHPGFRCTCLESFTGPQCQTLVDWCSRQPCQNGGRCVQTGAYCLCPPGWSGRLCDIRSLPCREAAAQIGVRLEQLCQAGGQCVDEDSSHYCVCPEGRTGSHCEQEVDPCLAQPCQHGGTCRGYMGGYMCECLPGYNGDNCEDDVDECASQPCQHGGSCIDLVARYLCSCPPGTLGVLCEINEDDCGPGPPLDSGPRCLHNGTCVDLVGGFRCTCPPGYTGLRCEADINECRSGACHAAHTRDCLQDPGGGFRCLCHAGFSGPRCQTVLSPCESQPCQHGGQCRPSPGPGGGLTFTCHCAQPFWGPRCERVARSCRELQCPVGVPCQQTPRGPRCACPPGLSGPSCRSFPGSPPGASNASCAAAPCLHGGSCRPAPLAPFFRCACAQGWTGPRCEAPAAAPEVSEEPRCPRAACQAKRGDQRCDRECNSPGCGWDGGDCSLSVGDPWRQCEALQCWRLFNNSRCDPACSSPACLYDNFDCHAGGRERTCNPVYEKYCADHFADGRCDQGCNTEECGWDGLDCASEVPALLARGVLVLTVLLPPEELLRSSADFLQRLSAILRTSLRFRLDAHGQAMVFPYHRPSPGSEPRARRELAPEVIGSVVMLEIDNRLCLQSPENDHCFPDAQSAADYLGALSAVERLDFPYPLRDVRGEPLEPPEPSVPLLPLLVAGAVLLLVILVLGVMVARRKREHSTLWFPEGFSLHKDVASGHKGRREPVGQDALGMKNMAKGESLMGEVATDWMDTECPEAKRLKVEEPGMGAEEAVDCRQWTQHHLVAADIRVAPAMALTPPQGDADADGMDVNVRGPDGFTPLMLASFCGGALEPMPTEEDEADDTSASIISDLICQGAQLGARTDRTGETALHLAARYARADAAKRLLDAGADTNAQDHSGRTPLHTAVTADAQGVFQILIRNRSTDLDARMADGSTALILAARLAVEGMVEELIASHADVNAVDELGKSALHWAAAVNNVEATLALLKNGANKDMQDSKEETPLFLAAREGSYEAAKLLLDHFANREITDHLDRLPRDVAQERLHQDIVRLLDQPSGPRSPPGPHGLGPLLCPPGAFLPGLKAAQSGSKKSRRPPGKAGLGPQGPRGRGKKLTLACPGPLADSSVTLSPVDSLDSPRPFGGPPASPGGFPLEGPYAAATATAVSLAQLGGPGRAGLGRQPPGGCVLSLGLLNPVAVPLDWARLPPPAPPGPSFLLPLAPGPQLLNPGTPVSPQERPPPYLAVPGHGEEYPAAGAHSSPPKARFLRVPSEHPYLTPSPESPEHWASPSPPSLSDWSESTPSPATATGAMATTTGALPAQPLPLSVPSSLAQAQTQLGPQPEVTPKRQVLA
# [10] = probe aEGFR binding to arrayed compounds – biochemical, biotinylated probe, 635/667 nm fluorescence, primary screen (AID 1097); conditions: small-molecule microarray, higher = more signal;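 note: probe is a biotinylated anti-EGFR antibody binding compounds printed on slides; score combines fluorescence near 667 nm and signal to noise of each spot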
# [11] = system: Plasmodium falciparum Sir2 (PF13_0152, Sir2A); assay: Plasmodium falciparum Sir2A binding compounds – biochemical, small-molecule microarray, 635 nm fluorescence, primary screen (AID 1098); conditions: fluorescence 635 nm, higher = more signal;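 note: score merges spot fluorescence intensity with its signal-to-noise ratio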
# [12] = probe aDKK1 binding to arrayed compounds – biochemical, biotinylated probe, 635/667 nm fluorescence, primary screen (AID 1099); conditions: small-molecule microarray, higher = more signal;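 note: score merges 667nm spot fluorescence with signal to noise across triplicate slides; reference of the scale not given here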
# [13] = probe aCHRDL2 binding to arrayed compounds – biochemical, biotinylated probe, 635/667 nm fluorescence, primary screen (AID 1100); conditions: small-molecule microarray, higher = more signal
# [14] = change in splice reporter luminescence, either direction, cell-based, HEK293, spliceosome inhibition project, primary screen (AID 1101); conditions: HEK293 splicing luciferase reporter, 24 h, higher = more signal, called active from +8 up or from −8 down;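 note: HEK293 cells carrying a splicing-competent luciferase reporter gene; test concentration not given here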
# [15] = target: Fibroblast growth factor 10 (Homo sapiens) (UniProt O15520); assay: compounds binding fibroblast growth factor 10 – biochemical, small-molecule microarray, 635 nm fluorescence, primary screen (AID 1102); conditions: FGF10 binding, fluorescence 635 nm, higher = more signal
# Sequence of Fibroblast growth factor 10 (Homo sapiens) (O15520 whole entry, looked up): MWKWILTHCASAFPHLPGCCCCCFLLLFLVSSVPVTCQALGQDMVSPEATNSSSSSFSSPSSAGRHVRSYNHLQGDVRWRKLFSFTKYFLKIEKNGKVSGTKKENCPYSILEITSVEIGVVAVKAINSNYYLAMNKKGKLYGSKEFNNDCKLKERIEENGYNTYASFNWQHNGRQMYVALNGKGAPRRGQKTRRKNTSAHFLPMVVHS
# [16] = system: glycogen synthase kinase-3 (GSK3A per assay name; protocol says GSK3B); assay: compounds binding glycogen synthase kinase-3 – biochemical, small-molecule microarray, 635 nm fluorescence, GSK3A, primary screen (AID 1103); conditions: fluorescence 635 nm, higher = more signal; note: the record names both GSK3A and GSK3B
# [17] = target: Epidermal growth factor receptor (Homo sapiens) (UniProt P00533); assay: compounds binding epidermal growth factor receptor – biochemical, small-molecule microarray, 635 nm fluorescence, primary screen (AID 1104); conditions: EGFR binding, higher = more signal;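 note: score merges 667 nm emission intensity with spot signal to noise over triplicate slides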
# Sequence of Epidermal growth factor receptor (Homo sapiens) (P00533 whole entry, looked up): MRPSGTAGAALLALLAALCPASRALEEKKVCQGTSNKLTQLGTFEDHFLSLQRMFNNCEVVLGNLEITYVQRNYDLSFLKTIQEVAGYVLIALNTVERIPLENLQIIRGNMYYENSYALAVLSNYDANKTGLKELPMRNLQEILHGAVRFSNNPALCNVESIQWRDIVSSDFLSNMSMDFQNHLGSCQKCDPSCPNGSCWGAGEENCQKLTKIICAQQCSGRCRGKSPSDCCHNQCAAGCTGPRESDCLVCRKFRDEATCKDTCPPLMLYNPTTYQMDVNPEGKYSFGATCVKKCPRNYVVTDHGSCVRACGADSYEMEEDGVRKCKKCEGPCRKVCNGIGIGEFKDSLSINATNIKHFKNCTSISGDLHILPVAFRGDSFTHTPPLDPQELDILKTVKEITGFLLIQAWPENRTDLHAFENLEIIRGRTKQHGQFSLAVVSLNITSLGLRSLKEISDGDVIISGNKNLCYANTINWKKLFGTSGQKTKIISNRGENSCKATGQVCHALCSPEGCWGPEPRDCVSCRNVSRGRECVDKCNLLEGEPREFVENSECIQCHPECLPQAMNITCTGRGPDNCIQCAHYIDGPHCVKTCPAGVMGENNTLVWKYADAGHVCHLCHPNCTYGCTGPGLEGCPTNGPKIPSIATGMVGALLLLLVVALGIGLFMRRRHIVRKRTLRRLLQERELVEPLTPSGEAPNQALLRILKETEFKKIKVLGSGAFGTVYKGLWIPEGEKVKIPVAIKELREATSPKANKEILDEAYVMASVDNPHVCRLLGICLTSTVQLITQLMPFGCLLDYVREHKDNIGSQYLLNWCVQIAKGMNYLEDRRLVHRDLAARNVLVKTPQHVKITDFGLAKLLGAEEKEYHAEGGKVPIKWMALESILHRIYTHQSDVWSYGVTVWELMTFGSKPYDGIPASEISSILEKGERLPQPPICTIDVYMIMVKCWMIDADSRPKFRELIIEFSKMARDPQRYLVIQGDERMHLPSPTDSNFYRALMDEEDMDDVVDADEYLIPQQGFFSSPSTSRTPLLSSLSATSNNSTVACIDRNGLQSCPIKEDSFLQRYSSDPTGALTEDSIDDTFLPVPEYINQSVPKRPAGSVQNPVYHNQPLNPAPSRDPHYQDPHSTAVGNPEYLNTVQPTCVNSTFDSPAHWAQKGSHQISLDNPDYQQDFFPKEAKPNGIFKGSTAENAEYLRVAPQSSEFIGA
# [18] = target: Follistatin-related protein 3 (Homo sapiens) (UniProt O95633); assay: compounds binding follistatin-related protein 3 – biochemical, small-molecule microarray, 635 nm fluorescence, primary screen (AID 1105); conditions: FSTL3 binding, higher = more signal;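 note: score merges emission near 667 nm and signal to noise per printed spot across three slides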
# Sequence of Follistatin-related protein 3 (Homo sapiens) (O95633 whole entry, looked up): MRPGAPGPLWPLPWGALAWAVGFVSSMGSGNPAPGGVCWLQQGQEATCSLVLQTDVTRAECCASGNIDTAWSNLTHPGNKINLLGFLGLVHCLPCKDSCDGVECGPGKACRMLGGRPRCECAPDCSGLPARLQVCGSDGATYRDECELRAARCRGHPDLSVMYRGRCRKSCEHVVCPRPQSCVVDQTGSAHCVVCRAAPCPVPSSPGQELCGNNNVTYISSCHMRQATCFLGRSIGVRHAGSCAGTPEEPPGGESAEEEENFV
# [19] = target: Dickkopf-related protein 1 (Homo sapiens) (UniProt O94907); assay: small molecules binding DKK1 protein – biochemical, small-molecule microarray, 635 nm fluorescence scan, primary screen (AID 1106); conditions: higher = more signal;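 note: score merges emission near 667 nm with signal to noise over three replicate slides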
# Sequence of Dickkopf-related protein 1 (Homo sapiens) (O94907 whole entry, looked up): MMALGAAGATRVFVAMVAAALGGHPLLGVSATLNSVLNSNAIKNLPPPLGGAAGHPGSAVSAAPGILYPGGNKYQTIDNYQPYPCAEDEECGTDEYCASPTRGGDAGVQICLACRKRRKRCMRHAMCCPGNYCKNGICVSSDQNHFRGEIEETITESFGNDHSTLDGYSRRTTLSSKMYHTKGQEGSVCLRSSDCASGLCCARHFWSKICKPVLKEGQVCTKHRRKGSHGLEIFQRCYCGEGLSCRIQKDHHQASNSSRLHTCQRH
# [20] = system: Inhibin beta A chain (activin A); assay: small molecules binding activin A – biochemical, small-molecule microarray, 635 nm fluorescence scan, primary screen (AID 1107); conditions: INHBA, higher = more signal;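 note: mouse activin A protein probed at 4.33 µg/mL on printed slides; score merges bound-protein fluorescence near 667 nm with spot signal-to-noise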
SMILES,composite z-score [1],z-score [2],z-score [3],z-score [4],composite z-score [5],z-score [6],composite z-score [7],composite z-score [8],composite z-score [9],composite z-score [10],composite z-score [11],composite z-score [12],composite z-score [13],z-score [14],composite z-score [15],composite z-score [16],composite z-score [17],composite z-score [18],composite z-score [19],composite z-score [20]
COC(=O)C1N=C(c2ccc(OCCCO)cc2)N(c2ccccc2)O1 (stereo not given),0.433,-0.686 (inactive),-1.16 (inactive),-0.417 (inactive),2.07,0.267 (inactive),0.156,0.981,0.698,0.271,1.05,0.947,1.11,-0.155 (inactive),1.48,1.22,0.172,0.864,0.604,0.453
C[C@]1(C(=O)O)c2ccccc2C(=O)N(Cc2ccc(OC(F)(F)F)cc2)[C@H]1c1ccc(CO)cc1,-0.0461,-0.691 (inactive),-0.767 (inactive),-0.686 (inactive),0.945,0.402 (inactive),0.122,-0.94,-0.505,-0.179,0.0634,0.702,1.01,0.524 (inactive),0.0104,-0.502,-0.409,-0.0953,-0.656,0.496
NCCCCCNC(=O)[C@H]1C[C@H]2C(=O)N[C@@H](Cc3ccccc3)C(=O)N2[C@H]1c1ccc(O)cc1,0.584,0.5 (inactive),-0.335 (inactive),-0.578 (inactive),1.92,0.0565 (inactive),0.887,0.521,0.423,0.151,1.16,1.42,0.937,0.195 (inactive),-0.0576,0.431,-0.381,0.275,0.224,1.39
CC(C)c1ccc(NN2C(C(O)Cc3ccccc3)C=CC3C(=O)N(c4ccccc4)C(=O)C32)cc1 (stereo not given),1.48,-0.619 (inactive),-0.699 (inactive),0.844 (inactive),3.51,-1.36 (inactive),0.388,0.294,1.07,0.205,0.587,0.655,0.811,-0.469 (inactive),0.932,1.04,0.399,1.26,0.241,-0.323
COc1ccc([Si](C)(C)[C@H]2[C@H](CCO)O[C@@]3(C(=O)N(Cc4ccc(N5C(=O)c6ccccc6Oc6ccccc65)cc4)c4ccccc43)[C@@H]2C)cc1,0.263,2.1 (inactive),-1.25 (inactive),22.7 (active),0.822,0.511 (inactive),0.0004,-1.01,-0.532,0.0125,0.094,-0.0509,0.477,-0.964 (inactive),-0.94,-1.96,-0.732,-1.25,-1.02,-0.917

# Source: PubChem BioAssay
